Compound activity as filed in PubChem BioAssay.
Cruzain inh Det – qHTS Assay for Promiscuous and Specific Inhibitors of Cruzain (with detergent); purified cruzain, Z-FR-AMC fluorescence, 0.01% Triton; Potency, µM, usual class: inhibitors; hit rate 0.43% among 200,000; note: nearly all actives have a fitted effect of over 40% in size
Target sequence (P25779 123-467 limits assumed): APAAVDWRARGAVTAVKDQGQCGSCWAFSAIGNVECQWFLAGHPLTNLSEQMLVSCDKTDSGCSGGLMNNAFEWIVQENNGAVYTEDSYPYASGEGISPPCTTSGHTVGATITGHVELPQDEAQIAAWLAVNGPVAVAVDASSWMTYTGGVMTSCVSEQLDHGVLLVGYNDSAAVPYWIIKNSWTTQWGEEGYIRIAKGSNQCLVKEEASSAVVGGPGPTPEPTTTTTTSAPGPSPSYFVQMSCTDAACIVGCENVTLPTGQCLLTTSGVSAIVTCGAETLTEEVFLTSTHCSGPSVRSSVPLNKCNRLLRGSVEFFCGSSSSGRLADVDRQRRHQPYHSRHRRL
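Compounds were screened in titration against cruzain (1.5 nM) with 0.01% Triton X-100 to counter colloidal aggregation. Activity was the AMC fluorescence increase over 60 s after adding 2 uM Z-FR-AMC at pH 5.5.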
Cruzain noTriton – qHTS Assay for Promiscuous and Specific Inhibitors of Cruzain (without detergent) | Cruzipain (Trypanosoma cruzi), P25779 | purified cruzain, Z-FR-AMC fluorescence, no detergent | Potency, µM, hits mostly inhibitors | hit rate 2.3% among 200,000; note: nearly all actives have a fitted effect of over 40% in size
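Purified cruzain at 1.5 nM, pre-incubated 15 min with compound at room temperature in 100 mM sodium acetate pH 5.5, 5 mM DTT, 0.00005% Triton X-100. Reaction started with 2 uM Z-FR-AMC; AMC fluorescence increase over 60 s gives rate.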
Hits are given with their value; . = inactive; ? = inconclusive. Most compounds without a hit are left out; they make up all but 2.5% or so of the library. Calls come from the whole dose curve; as a rule, active = well fitted curve in the direction sought with a large enough effect; inconclusive = small, poorly fitted or top-dose-only effect, or another doubt; inactive = no such curve, though single readings can be large; an effect the other way counts as inactive or inconclusive.

SMILES	Cruzain inh Det	Cruzain noTriton
COC(=O)[C@@H](NC(=O)NC(C)CCc1ccccc1)C(C)C (some centres undefined)	.	.
O=c1c(CCc2ccccc2)nc2cnc(Nc3ccccc3)nc2n1Cc1cccs1	.	25µM
Cc1c(Cc2ccccc2)c(=O)oc2c(C)c(OCC(=O)Nc3ccc(C#N)cc3)ccc12	.	12.6µM
CCCOc1ccc(CNC(=O)c2ccc3c(c2)N(Cc2ccccc2)CCS3)cc1	.	.
O=C(N/N=C/c1cn(-c2ccccc2)nc1-c1cccs1)c1ccccc1F	.	32µM
CCOC(=O)COc1ccccc1-c1ccno1	?	25µM
CCOC(=O)c1sc2ccccc2c1S(=O)(=O)N1CCN(c2cccc(C)c2C)CC1	.	13µM
Cc1ccc(C)c2c1[nH]c1ccccc12	.	.
Cc1ccc(C(=O)N2CCN(c3ccc(NC(=O)CSc4ccc(Cl)cc4)cc3)CC2)cc1	.	.
CCOC(=O)c1c(Nc2ccc(Cl)cc2)sc(/C=C2\C=Nc3ccccc32)c1O	.	7.9µM
CCCC(=O)OCCNc1cc(SCc2ccco2)c2nonc2c1[N+](=O)[O-]	25.1µM	.
CCCOC(=O)c1c(NC(=O)C2c3ccccc3Oc3ccccc32)sc2c1CCC(C)C2 (centres undefined)	.	20µM
O=[N+]([O-])c1ccc(S(=O)(=O)N2CCn3cccc3C2c2ccc(Br)cc2)cc1 (centres undefined)	.	?
CCOc1ccc(C(=O)OCc2cc(=O)n3nc(C(C)C)sc3n2)cc1	.	.
CC(C)Oc1ccccc1/C=N/NC(=O)c1ccc(F)cc1	.	.
C[C@@]12C=CC(=O)C=C1CC[C@H]1[C@H]3CC[C@](O)(C(=O)CO)[C@]3(C)CC(=O)[C@@H]12	.	.
CC(=O)Cn1c(C(F)(F)F)nc2ccccc21	.	.
Cc1ccc(C(=O)CN2/C(=C(\O)c3ccccc3)C(=O)c3ccccc3S2(=O)=O)c(C)c1	.	25µM
CC1(C)COCN1COC1CCCCC1	.	.
Cc1cc2oc(C(=O)Nc3nc(-c4ccccc4)ns3)c(C)c2cc1Cl	.	?
Cc1ccccc1NS(=O)(=O)c1cc(C(=O)NCCC2=CCCCC2)ccc1Cl	.	.
COC(=O)c1ccccc1NC(=O)NCc1ccc2c(c1)OCO2	.	.
CCCN(CCC)CCNC(=O)C1CCCN(S(=O)(=O)c2cccc3nsnc23)C1 (centres undefined)	.	.
CCOC(=O)C1=C(c2ccccc2)NC(=S)NC1c1cc([N+](=O)[O-])ccc1OC (centres undefined)	.	25.1µM
COc1ccccc1N1CCN(C(=O)Nc2ccc([N+](=O)[O-])cc2)CC1	.	.
SMILES	Cruzain inh Det	Cruzain noTriton
COC(=O)c1ccc(NC(=O)c2c(NCc3ccc(OC)c(OC)c3)sc3c2CCCC3)cc1	.	.
CC(C)CNC(=O)c1ccccc1NC(=O)CCSc1ccccc1	.	.
COc1ccc(C)cc1NC(=O)CSc1ncc2c(n1)-c1ccc(Cl)cc1N(Cc1ccccc1)S2(=O)=O	.	3.2µM
O=C(c1csnn1)N1CCC2(CCCN(c3ncccn3)C2)CC1	.	.
S=C(NCc1ccc2[nH]c3c(c2c1)CCCC3)Nc1ccccc1	.	32µM
COc1cccc(C2CC(c3cccs3)=NN2C(=O)CSc2nc3ccccc3o2)c1OC (centres undefined)	3.5µM	?
CCOc1ccc2c(c1)c(=O)c(S(=O)(=O)c1ccc(C)cc1)cn2Cc1ccccc1Cl	.	.
O=C(C1CC1)N1CCc2cc(Br)cc(S(=O)(=O)N3CCN(c4cccc(C(F)(F)F)c4)CC3)c21	.	.
Cc1nc(S/C(=C/c2ccc(-c3cccc(Cl)c3)o2)C(=O)O)n[nH]1	.	25µM
CCOC(=O)c1ccc(OC(=O)c2cn(-c3ccc(C)cc3)c(=O)c3ccccc23)cc1	.	.
O=[N+]([O-])c1cc(C(F)(F)F)cc([N+](=O)[O-])c1N1CCN(S(=O)(=O)c2ccccc2)CC1	.	.
CC1=C(C)CS(=O)N(c2ccc(S(N)(=O)=O)cc2)C1 (centres undefined)	15.8µM	15.8µM
COc1cccc(C(=O)Nc2cc(C(=O)NCCc3ccccc3)ccc2Cl)c1	.	.
COc1cccc(-n2c(SCC(=O)Nc3ccc(F)cc3F)nc3c([nH]c4ccccc43)c2=O)c1	.	.
CCc1ccccc1NC(=O)C1=CC(c2ccc3c(c2)OCO3)=NS(=O)(=O)N1C	.	.
COc1ccccc1CNC(=O)CN(C)c1nn2c(=O)cc(C)nc2s1	.	.
COc1cc([N+](=O)[O-])ccc1NC(=O)N1CCC2(CC1)Nc1cc(F)ccc1-n1cccc12	.	25µM
Cc1cc(O)c(C(C)C)cc1Cl	.	.
Cc1c(Cl)cnc(NC(=O)COC(=O)c2cc3c(s2)CCC(C)C3)c1Cl (centres undefined)	.	?
CCCC(=O)Nc1ccc(-c2ccc(NC(=O)CCC)cc2)cc1	.	13µM
CN(C)c1ccc(CNC(=O)c2sc3ncccc3c2-n2cccc2)cc1	.	.
COc1ccc(C2C(C(=O)Nc3ccc(C)cc3C)=C(C)Nc3nc(SC)nn32)cc1OC (centres undefined)	.	.
CN1CCN(c2ncc3nc(-c4cccc(C#N)c4)c(=O)n(C)c3n2)CC1	17.8µM	?
COc1ccc(C(=O)Nc2ccc(NC(=O)c3cccs3)cc2)cc1[N+](=O)[O-]	.	.
N#Cc1c(C(F)(F)F)cc(-c2cccs2)nc1SCC(=O)Nc1cccc(C(F)(F)F)c1	.	.
SMILES	Cruzain inh Det	Cruzain noTriton
CCC(CC)c1nn2c(=O)cc(COc3ccc(NC(=O)c4ccc(C)cc4)cc3)nc2s1	.	.
CCCCn1c2ccccc2c2nnc(SCC(=O)Nc3ccc(NC(C)=O)cc3)nc21	?	20µM
O=C(CSc1nc2ccccc2s1)N1c2ccccc2Sc2ccc(Cl)cc21	.	15.8µM
N[C@@H](CSCc1ccccc1)C(=O)O	.	.
Cn1c(=O)[nH]c(=O)c2c1nc(N1CCN(c3cccc(Cl)c3)CC1)n2CCCc1ccccc1	.	12.6µM
FC(F)(F)c1ccc(Cl)c(N/N=C/c2ccc(N3CCOCC3)s2)c1	.	10µM
COc1ccccc1NC(=O)N1CCC(CN2CCc3ccccc3C2)CC1	.	.
CC(=O)NCC(=O)OCC(=O)c1ccccc1	.	.
CCOC(=O)c1cc(S(=O)(=O)Nc2cc(F)ccc2C)[nH]n1	.	.
CC(C)(C[C@@]1(C)NC(=O)NC1=O)OCc1ccccc1	.	.
O=C(COC(=O)COc1ccc(Cl)cc1)NC1CCCCC1	.	.
C[C@@]12CC(=O)C3=C(CCCC3=O)N1CCc1ccccc12	.	.
Cc1c(C(=O)N2CCC(C)CC2)c(S(=O)(=O)Nc2cccc(C(F)(F)F)c2)c(C)n1C	.	?
COc1ccc(Br)cc1CNC(=O)c1cc(=O)[nH]c2ccc(S(=O)(=O)N3CCCCC3)cc12	.	.
CC(=O)Cc1nsc(NC(=O)c2ccc(-c3cccc(C(F)(F)F)c3)o2)n1	.	.
CC(=O)c1cccc(NC(=O)CSc2ncc3c(n2)-c2cc(Cl)ccc2N(Cc2ccccc2)S3(=O)=O)c1	.	.
Cc1ccc2oc(C(=O)Nc3sc4c(c3C(=O)NCc3ccccc3)CCCC4)cc(=O)c2c1	.	.
COc1cc2c(cc1NC(=S)Nc1cccc(C(F)(F)F)c1)oc1ccccc12	.	16µM
O=C(Nc1ccc(Cl)cc1)Nc1ccc2c(c1)N1CCN=C1S2	?	32µM
CN(C)c1ccc(Nc2nc3ccccc3n3nnnc23)cc1	.	16µM
